TWEAK-Fn14 inh = inhibitors of TWEAK-Fn14 signaling, primary screen, luciferase reporter cells, uHTS. TWEAK-stimulated Fn14 reporter cells, luciferase luminescence, 8 h. inhibition, % at 10 µM. 360,000 compounds, 2% hits. AID 1159606, 2016; in the data active means inhibition above about 50%
TROY NFkB inh = inhibitors of TROY-driven NF-kB signaling, primary screen, Q293 LMP1-TROYcd cells, NF-kB luciferase, uHTS. Q293 LMP1-TROYcd NF-kB luciferase reporter, 4 h. inhibition, % at 10 µM. 360,000 compounds, 0.98% hits;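 active means compounds whose plate-normalised and pattern-corrected inhibition of the luciferase reporter signal at the single screening dose is 50% or more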
Shn3 3UTR inh = reduction of Shn3 3'UTR firefly luciferase signal, primary screen, Schnurri-3 inhibitor project, cell-based, Clone20 osteoblasts, set 2; 360,000 compounds, 0.52% hits; Clone20 osteoblast Shn3 3'UTR firefly luciferase, 24 h; inhibition, % at 12.5 µM; AID 588674, 2011;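 active means mean inhibition of at least 75% with every replicate also reaching 75%; inconclusive means mean inhibition at least 75% but some replicate below; inactive means mean inhibition below 75%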;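 further: 0% = median of neutral control wells and 100% = pilot-screen positive control compound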
EBV LMP1 NFkB = EBV LMP1-driven NF-kappaB luciferase reporter inhibitors, primary screen, cell-based, luminescence, single point; LMP1-induced NF-kappaB luciferase reporter cells; inhibition, % at 12.5 µM; 350,000 compounds, 0.69% hits; AID 504558, 2011; in the data active means inhibition above about 41%; inconclusive means no clear call, values can overlap the other calls;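 further: 0% = neutral control wells and 100% = reference inhibitor control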
TRPM1 prom inh = inhibitors of MITF-dependent TRPM1 promoter reporter, primary screen, cell-based, SK-MEL-5, single point, luciferase; SK-MEL-5 TRPM1 promoter luciferase, 24 h; inhibition, % at 12.5 µM; 330,000 compounds, 0.83% hits;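 active means mean inhibition across replicates of 60% or more, whatever share of single replicates reaches that level; inconclusive means some that reach 60%, reason not given; inactive means mean inhibition across replicates below 60%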
HIF-2a block = HIF-2a reporter inhibitors, primary screen, luminescence, 786-0 RCC cells | AID 624352, 2012 | inhibition, % at 18.8 µM | 360,000 compounds, 0.72% hits | 786-0 RCC cells HIF-2a reporter, luciferase luminescence, overnight;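 active means inhibition of the luminescence signal of 40% or more relative to plate controls, in a single-dose primary screen at 18.75 µM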
* hit, by the source's call; ? = inconclusive; . = no result given. Sampled rows, rich in hits. Any-hit rate of the full collection: about 3.4%.

SMILES	TWEAK-Fn14 inh	TROY NFkB inh	Shn3 3UTR inh	EBV LMP1 NFkB	TRPM1 prom inh	HIF-2a block
O=C1NC(=Nc2ccccc2Cl)S/C1=C\c1cccc([N+](=O)[O-])c1	9.7	70.1*	10.2	9.5	9.1	10.3
Nc1[nH]c(C(=O)c2ccccc2)c(-c2ccc(Cl)cc2)c1C(=O)NCCc1c[nH]c2ccccc12	22.6	14.8	.	.	.	-43.7
COc1ccc(C(=O)NCc2ccc3c(c2)cc(C)n3C)cc1OC	-17.4	-14.2	-17.0	3.8	-3.2	6.0
C=CCCc1ccc(C#N)c(SCc2c(C(=O)OCC)c3cc(OC(C)=O)c(Br)cc3n2C)n1	47.0	9.9	89.4*	8.3	24.7	6.1
CSc1ccc(Cn2c(C)c(C(=O)NCc3cccc(C(F)(F)F)c3)sc2=O)cc1	22.4	19.8	13.5	.	.	7.4
Cc1nc(C)n(C(C)CNC(=O)c2ccco2)n1 (stereo unspecified)	8.5	-13.4	-2.0	44.6*	5.8	16.9
CC(Oc1cccc(Br)c1)C(=O)NNC(=O)c1ccccn1 (stereo unspecified)	-76.1	21.9	?	32.6	82.5*	1.7
Cc1cc(Nc2ccccc2)c2c([N+](=O)[O-])cc(C)c(C)c2n1	-2.4	-17.2	14.0	42.0*	-1.3	6.9
COc1ccc(CN2CCC2(C)C(=O)Nc2cccc(NS(C)(=O)=O)c2)c2ccccc12 (stereo unspecified)	16.5	10.8	14.8	.	.	7.7
O=C(Nc1ncc([N+](=O)[O-])s1)c1cccs1	47.2	-15.6	-83.8	-3.3	-15.1	-177.1
Cc1ccc(NC(=O)Cn2nc(C)c3ccccc3c2=O)cc1	71.8*	.	4.2	-0.2	-2.6	11.1
Oc1c(C=Nc2cccnc2)sc2ccccc12	-9.5	-0.5	0.8	-1.3	-11.2	-75.6
Cn1c(SCC(=O)NCC2COc3ccccc3O2)nnc1C(F)(F)F (stereo unspecified)	-2.9	-20.6	-4.8	-1.8	-3.8	4.9
NNc1nc(-c2ccccc2Cl)c2cc(Br)ccc2n1	28.2	86.5*	7.6	28.7	7.4	33.3
Cc1cc(C(F)(F)F)nc(SCCN2CCCCC2)c1C#N	-9.2	2.0	1.0	5.6	-13.9	7.3
CCOc1ccc(C(=O)Nc2cccc(C(=O)O)c2)cc1Cl	35.5	-52.0	-13.5	38.7	49.7	63.5*
O=C(Nc1ccc(Cl)c(S(=O)(=O)N2CCOCC2)c1)c1ccc(OCC2CCCO2)cc1 (stereo unspecified)	98.9*	76.7*	76.5	17.5	72.3*	-8.0
CN(C)C(=O)c1cc([N+](=O)[O-])cc([N+](=O)[O-])c1N(C)C	107.3*	9.0	-12.0	2.1	8.5	15.3
C=CCN(CC=C)c1ncnc2[nH]ncc12	67.2*	31.6	4.7	29.1	-15.9	14.8
O=C1Nc2c(Cl)cc(Cl)cc2C1=O	-23.0	9.9	-54.7	-13.7	45.1	17.8
c1ccc(-c2nnc(NC3=NCCC3)o2)cc1	52.6*	20.4	0.6	6.3	-24.7	-53.8
CC(C)N1CCN(c2ccc(OCC3COC(Cn4cncn4)(c4ccc(Cl)cc4Cl)O3)cc2)CC1 (stereo unspecified)	-21.8	11.1	95.2*	-4.1	-3.9	6.3
CN(Cc1ccccc1)C(=O)c1cccc(NC(=O)Cc2ccc(NC(=O)C3CCN(C(=O)CCc4ccccc4)CC3)cc2)c1	84.7*	56.5*	72.2	11.3	40.5	-5.7
FC(F)(F)c1cc(CCN2CCNC[C@@H]2CC2CCCCC2)cc(C(F)(F)F)c1	-3.1	-29.5	3.2	-7.0	64.4*	5.2

High-throughput results (PubChem BioAssay)
